# Screening results (PubChem BioAssay)
# A selection: hits, their analogues and other compounds. The true share with any hit is near 3.1%.
# PREPL inhibitor: inhibits the human prolyl oligopeptidase-like enzyme; Q4J6C6; recombinant PREPL, fluorescence polarization activity-based probe; inhibition, % at 5.96 µM; 0.68% of 320,000 active; AID 2751; in the data active means inhibition above about 43%;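 further: 0% = enzyme with DMSO and 100% = wells lacking enzyme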
# UBC13 polyUb: inhibitors of human UBC13 polyubiquitin chain formation | P61088 | TR-FRET | inhibition, % at 20 µM | 0.47% of 330,000 active | AID 485273; in the data active means inhibition above about 45%, passing the limit was not always enough
# Target sequence (P61088 whole entry, looked up): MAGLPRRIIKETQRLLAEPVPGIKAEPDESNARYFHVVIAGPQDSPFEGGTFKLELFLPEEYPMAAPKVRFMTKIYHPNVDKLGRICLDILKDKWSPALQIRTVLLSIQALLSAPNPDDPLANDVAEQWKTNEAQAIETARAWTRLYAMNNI
# MEKK3 PB1 HTS: raises or lowers MEK5 binding to the human MEKK3 PB1 domain | 1.4% of 290,000 active | AID 1529 | binding response (% of control), % at 10 µM | bead-based flow cytometry, Alexa488-MEK5 binding to MEKK3; actives lie on both sides; 0 = blocked by unlabeled MEK5, 100 = vehicle;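 active means binding response more than 3 SD above or below the average of its plate-row segment, actives on both sides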;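 further: Alexa488 bead fluorescence after subtracting the streptavidin-only scavenger bead signal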
# MEKK2 mut-MEK5: signal of MEK5 binding to mutant human MEKK2 PB1 domain. bead flow cytometry, Alexa488-MEK5 binding to MEKK2 mutant. percent response, % at 10 µM. 0.35% of 290,000 active. AID 1530; in the data active means percent response above about 24%, passing the limit was not always enough
# ATG4B inhibitor: blocks human ATG4B protease cleavage of LC3 substrate; Q9Y4P1; ATG4B cleavage of LC3-PLA2, NBD-HPC fluorescence, 1 h; inhibition, % at 8.33 µM; 0.51% of 340,000 active; in the data active means inhibition above about 40%
# Target sequence (Q9Y4P1 whole entry, looked up): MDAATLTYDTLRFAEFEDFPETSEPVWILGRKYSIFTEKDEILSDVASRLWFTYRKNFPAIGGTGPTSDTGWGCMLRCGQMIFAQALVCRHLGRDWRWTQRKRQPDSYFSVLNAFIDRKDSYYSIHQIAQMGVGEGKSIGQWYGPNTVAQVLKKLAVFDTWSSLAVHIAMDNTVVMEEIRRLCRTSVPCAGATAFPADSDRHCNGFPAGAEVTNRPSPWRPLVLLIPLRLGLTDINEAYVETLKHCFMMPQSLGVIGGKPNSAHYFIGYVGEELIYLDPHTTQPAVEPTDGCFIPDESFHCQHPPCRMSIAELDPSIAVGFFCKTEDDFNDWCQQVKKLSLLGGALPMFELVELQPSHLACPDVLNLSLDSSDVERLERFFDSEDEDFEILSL
# MEKK2 WT-MEK5: raises or lowers MEK5 binding to wildtype human MEKK2 PB1 domain; Q9Y2U5; bead flow cytometry, Alexa488-MEK5 binding to MEKK2 WT; actives lie on both sides; binding response (% of control), % at 10 µM; 1.1% of 290,000 active; in the data active means binding response below about 67% or above about 130%
# MEKK2wt confirm: raises or lowers MEK5 binding to wildtype human MEKK2, retest; shares compounds with MEKK3 PB1 HTS; bead flow cytometry, Alexa488-MEK5 binding to MEKK2 WT; actives lie on both sides; binding response (% of control), % at 10 µM; 2.4% of 5,900 active; in the data active means binding response below about 16% or above about 210%; inactive means in between
# MEKK2mut confirm: signal of MEK5 binding to mutant human MEKK2, retest. shares compounds with MEKK3 PB1 HTS. bead flow cytometry, Alexa488-MEK5 binding to MEKK2 mutant. percent response, % at 10 µM. 2% of 5,900 active; in the data active means percent response mostly above about 71%, no sharp cut-off; inactive means mostly below about 38%;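 further: higher means compound restores mutant binding toward wildtype level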
# MEKK3 confirm: MEKK3-MEK5 PB1 inhibition, single concentration confirmation. shares compounds with MEKK3 PB1 HTS. bead flow cytometry, Alexa488-MEK5 binding to MEKK3; hits give low values. binding response (% of control), % at 10 µM. 1.8% of 5,900 active. AID 1894;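 active means binding response below 72% of control, or above a set upper limit, though filed actives all read lower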;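 further: 100% = DMSO only wells and 0% = binding blocked by excess unlabeled MEK5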
# * hit, by the source's call; x = not tested or not shown; [ ] = another dose, or the depositor's remark.
SMILES,PREPL inhibitor,UBC13 polyUb,MEKK3 PB1 HTS,MEKK2 mut-MEK5,ATG4B inhibitor,MEKK2 WT-MEK5,MEKK2wt confirm,MEKK2mut confirm,MEKK3 confirm
COc1ccc(CN(CC(O)COCc2ccccc2)S(=O)(=O)c2ccccc2Br)cc1 (stereo unspecified),x,x,x,x,12,x,x,x,x
COc1ccc(N2CCC(CNC(=O)Nc3ccc(Cl)cc3)C2)cc1 (stereo unspecified),3,-7,141*,7,-7,142,106,2,100
COc1ccc(Cl)cc1NC(=S)NCCCN1CCCC1=O,-5,-7,46*[inhibitor],-14,-3,63,99,2,98
Cc1ccc(C)n1-c1ccc(-c2ccn[nH]2)cc1,13,-1,15*[inhibitor],190*,14,x,101,-2,102
COc1ccc2[nH]c(C)c(CCNC(=S)Nc3cccc(C)c3)c2c1,19,11,1.0*[inhibitor],-14,3,1.0*[inhibitor],93,-6,98
CCN(CC)CCN(C(=O)c1ccc(Br)s1)c1nc2cc3c(cc2s1)OCCO3,8,18,103,19,32,138*,129,26,104
CN(CC(=O)NCc1ccccn1)S(=O)(=O)c1ccc2ccccc2c1,3,6,135*,0,0,111,100,2,95
COc1ccc(C[C@H]2CN3C(=NC[C@@H]3C)N2CCNC(=O)CCC2CCCCC2)cc1,22,17,104,18,9,121,x,x,x
Cc1oc(-c2ccccc2)nc1CSc1nc2c(c(=O)[nH]1)CCC2,6,-9,60*[inhibitor],-8,12,74,109,4,102
O=C(O)C1C2C=CC(C2)C1C(=O)Nc1ccc(Cl)c(Cl)c1 (stereo unspecified),-4,-12,103,26*,0,104,96,-1,98
C#CCOCCOCCOCCNc1nc(N2CCN(C(=O)CCCCCCCCCCNC(=O)[C@@H](CCSC)n3cc(CCO)nn3)CC2)nc(N2CCN(C(=O)CCCCCCCCCCNC(=O)[C@H](CCSC)n3cc(CCO)nn3)CC2)n1,-2,28,x,x,-28,x,x,x,x
COc1ccc(NC(=O)c2ccc(F)c(F)c2)c2ccccc12,-5,-4,101,4,4,102,x,x,x
CCCc1nc2ccccc2c(C(=O)N(CC)CC(=O)NCc2cccs2)c1CC,x,2,x,x,-4,x,x,x,x
CN=C1N(C)C[C@@H]2[C@@H]3C(=O)N(C)C(=O)[C@@H]3[C@](Cc3ccccc3)(C(=O)OC)N12,x,x,x,x,1,x,x,x,x
O=C(NP(=O)(N1CCCC1)N1CCCC1)C1=C(N2CCOCC2)/C(=C/c2cccc([N+](=O)[O-])c2)CC1,8,-6,104,0,-13,100,x,x,x
Cc1ccc(Cl)cc1NC(=O)c1ccccc1OCC(=O)Nc1ccc(Cl)cc1,15,-14,86,2,8,116,x,x,x
CCOC(=O)c1cc(-c2ccccc2)sc1NC(=O)c1ccc(OC)cc1,8,4,104,6,-6,108,x,x,x
COc1cc(C(=O)Nc2ccc(C)c(S(=O)(=O)N(C)C)c2)ccc1OCC(=O)N1CCOCC1,4,-2,x,x,-8,x,x,x,x
CC(C)[C@H](NC(=O)NCc1cccs1)C(=O)O,-7,0,2.0*[inhibitor],-46,0,2.0*[inhibitor],102,8,108
CCc1cc2c(cc3c(=O)n(CC(=O)NCCCN4CCCCCC4)nc(CC)n32)s1,39,4,100,9,7,123,x,x,x
O=C(NCCCN1CCCC(O)C1)c1cc(COc2ccc(F)cc2F)on1 (stereo unspecified),10,-7,93,-1,22,96,x,x,x
O=C(O)CCn1c(SCc2ccccc2)nc2ccccc21,9,-1,0.0*[inhibitor],-21,1,0.0*[inhibitor],98,-6,98
CN(CC(=O)Nc1ccc(Cl)cc1)CC(=O)Nc1ccc(F)c(F)c1F,-34,10,131*,0,1,104,104,2,106
Cc1ccc(C(=O)Nc2ccc(Br)c(C(F)(F)F)c2)cc1,-14,3,105,31,26,170*,105,1,105
COc1cc(/C=C2\SC(=O)N(CC(=O)Nc3ccccc3F)C2=O)cc(Cl)c1O,-9,-78,107,6,1,101,x,x,x
SMILES,PREPL inhibitor,UBC13 polyUb,MEKK3 PB1 HTS,MEKK2 mut-MEK5,ATG4B inhibitor,MEKK2 WT-MEK5,MEKK2wt confirm,MEKK2mut confirm,MEKK3 confirm
COc1ccc(CNCCC(c2ccc(OC(C)C)cc2)c2ccccc2OC)cc1OC (stereo unspecified),-1,23,112,28*,0,156*,148,27,112
Cc1ccc(NCC(=O)N/N=C/c2cccc(Oc3ccccc3)c2)cc1,3,-5,134*,1,-1,107,104,-3,100
COc1ccc(CCNC(=O)CSc2ccc3ccccc3c2)cc1OC,1,-6,113,4,-14,111,x,x,x
O=C(NCC1CCCN1S(=O)(=O)c1cccs1)c1ccc(Cl)cc1 (stereo unspecified),9,-4,x,x,-10,x,x,x,x
O=C(CN(c1ccccc1)S(=O)(=O)c1ccccc1)Nc1ccccc1C(=O)NCc1ccco1,-16,-4,97,-3,-11,96,x,x,x
O=C(CN1CCN(c2cccc(Cl)c2)CC1)c1ccc(O)cc1O,7,-4,99,-1,-8,96,x,x,x
O=C(Nc1ncccn1)c1ccc(C(F)(F)F)cc1,5,10,102,-2,-4,103,x,x,x
NS(=O)(=O)c1ccc(CCNC(=O)CSc2ccc(Cl)cc2Cl)cc1,-4,7,40*[inhibitor],-13,-5,43*[inhibitor],103,8,103
CCSC1=NC2(CCCCC2)Nc2sc3c(c21)CCCC3,43,-2,3.0*[inhibitor],-16,-14,2.0*[inhibitor],97,1,97
NC(=O)CSc1nnc(COc2ccccc2)n1Cc1ccco1,-8,-1,131*,0,3,120,96,-3,97
CCCCNC(=S)N(C)/N=C/c1ccc(OCC(=O)Nc2ccc(OC)cc2)c(OC)c1,10,-6,142*,-1,-13,107,108,2,101
O=C(O)Cc1cn(Cc2cccc(Cl)c2)c2ccccc12,2,-4,107,-2,1,105,x,x,x
O=S(=O)(Nc1cccc(S(=O)(=O)N2CCCC2)c1)c1cccs1,13,-7,x,x,-12,x,x,x,x
